FLuc counter: inhibits or activates purified firefly luciferase, miR-21 counter-screen | purified FLuc, Km substrates, luminescence inhibition | AID 588342 | P08659 | Potency, µM (series often up to 57.5 µM), for inactives: at the top dose activity change, negative = inhibition, most hits filed as inhibitors | 6.9% of 360,000 active;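 further: plate controls were vehicle for no effect and reference inhibitor for full effect; nearly all actives have a fitted effect of over 55% in size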
Target sequence (P08659 whole entry, looked up): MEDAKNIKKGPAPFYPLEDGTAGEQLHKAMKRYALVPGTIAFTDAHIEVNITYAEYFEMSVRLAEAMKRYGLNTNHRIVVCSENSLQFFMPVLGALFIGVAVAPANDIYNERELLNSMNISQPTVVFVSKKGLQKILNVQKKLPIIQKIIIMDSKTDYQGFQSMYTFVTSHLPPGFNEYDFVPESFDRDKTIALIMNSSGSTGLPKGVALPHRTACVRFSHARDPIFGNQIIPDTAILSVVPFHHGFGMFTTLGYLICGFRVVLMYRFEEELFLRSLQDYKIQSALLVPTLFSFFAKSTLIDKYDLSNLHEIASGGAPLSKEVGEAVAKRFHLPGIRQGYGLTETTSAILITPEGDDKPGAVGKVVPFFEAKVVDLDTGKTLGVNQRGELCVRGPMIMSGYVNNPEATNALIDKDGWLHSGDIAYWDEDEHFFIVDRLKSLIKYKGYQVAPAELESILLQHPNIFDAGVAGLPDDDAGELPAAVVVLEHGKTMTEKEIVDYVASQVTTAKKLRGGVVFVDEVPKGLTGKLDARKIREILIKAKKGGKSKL
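Purified P. pyralis luciferase, 10 nM final, with Km-level 10 uM D-luciferin and 10 uM ATP in 50 mM Tris acetate pH 7.5, 10 mM Mg acetate, 0.01% Tween-20, 0.05% BSA; 6-point qHTS titration about 60 µM downward; luminescence read.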
ELG1 repair inh: blocks ELG1-dependent DNA repair in HEK293T cells. Potency, µM (top dose mostly 46.1 µM), for the others: at the top dose activity change, negative = inhibition, usual class: inhibitors. AID 504467. HEK293T ELG1-luciferase reporter, luminescence, 16 h; DNA damage induced by 5-fluorouridine. 2.3% of 330,000 active; further: on the % scale 0 is the no-effect control and ±100 the full control effect; nearly all actives have a fitted effect of over 55% in size
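Quantitative HTS, concentration-response format. 2,000 cells/well co-treated with 5-fluorouridine and compound, 16 hr in 5% CO2 at 37 °C; ONE-Glo luminescence read after 30 min.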
SMN2 splice enh: increases expression of the SMN2 splice variant | HEK293 SMN2-luciferase splicing reporter, luminescence, 30-36 h | 2.8% of 210,000 active | Potency, µM (highest dose often 46.1 µM), for the others: at the highest dose activity change, positive = activation, actives largely listed as activators | AID 1458; further: % of control where 0% means no effect; nearly all actives have a fitted effect of over 55% in size
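HEK293 cells carry an SMN2 […]–luciferase reporter in which exon 7 inclusion puts luciferase in frame. Cells were plated 10-12 h before compound addition, then incubated 30-36 h at 37C. ONE-Glo luminescence was read; sodium butyrate at 4.5 mM final served as control.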
NPC1 prom act: activators of NPC1 promoter; Huh7 NPC1 promoter luciferase reporter, 24 h; Potency, µM (doses to about 9.22 µM), for the others: top-dose activation, actives largely listed as activators; 2.4% of 320,000 active; AID 485313; further: % of control where 0% means no effect; nearly all actives have a fitted effect of over 60% in size
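Readout is luciferase luminescence, reflecting NPC1 promoter activation in stably transfected Huh7 cells after 24 h compound exposure at 37 °C in reduced-serum medium with 10% FBS.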
Rab9 prom act: activates the Rab9 promoter | 2.8% of 320,000 active | Potency, µM (series often up to 9.22 µM), for the others: at the top dose activation, negative = inhibition, actives largely listed as activators | Huh7 Rab9 promoter-luciferase reporter, luminescence, 24 h; further: % of control where 0% means no effect; nearly all actives have a fitted effect of over 60% in size
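Cells were plated at 1500 per well in reduced-serum medium with 10% FBS and left 2 h. Compound in DMSO was then added for 24 h at 37 °C. Reporter signal was read by luminescence after 10 min with luciferase detection reagent.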
ELG1 genotox: inducers of genotoxicity in HEK293T ELG1-luciferase cells; HEK293T ELG1-luciferase reporter, luminescence, 16 h; 1.3% of 330,000 active; AID 504466; Potency, µM (top dose mostly 46 µM), for the others: at the highest dose activity change, positive = activation, hits mostly activators; further: % of control where 0% means no effect; nearly all actives have a fitted effect of over 60% in size
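16 hr compound incubation (37 °C, 5% CO2) of HEK293T cells carrying luciferase-tagged ELG1; luciferase then measured by ONE-Glo luminescence after 30 min at RT.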
The depositor's hits bear a star; ? = inconclusive; nt = not tested or not shown; [ ] = remark or other dose. The list is not random: actives were taken first. Their share in the collection is about 9.4%. The call rests on the fitted dose curve; in most records, active means well fitted curve in the direction sought with a large enough effect; inconclusive means small, poorly fitted or top-dose-only effect, or another doubt; inactive means no such curve, though single readings can be large; an effect the other way counts as inactive or inconclusive. Potency means the concentration at half of the fitted maximal effect.

SMILES	FLuc counter	ELG1 repair inh	SMN2 splice enh	NPC1 prom act	Rab9 prom act	ELG1 genotox
O=Nc1ccc(NOC(=O)c2ccccc2)cc1	0.0953µM*	-17.8%	-38.2%	-3.5%	-3.0%	-2.9%
CCOc1nc(Nc2ccc(OC)c(Cl)c2)nc(N2CCN(c3ccc(OC)cc3)CC2)n1	0.8%	18.4µM*	-8.7%	-4.3%	-4.1%	-3.9%
O=C(CNC(=O)C1CCCCC1)OCC(=O)c1ccc(F)cc1	-0.1%	-16.8%	nt	8.3%	-9.8%	-0.2%
NS(=O)(=O)c1ccc(N/N=C/C=C/c2ccccc2[N+](=O)[O-])cc1	16.9µM*	?	nt	?	?	?
Cc1cccc(C)c1NC(=O)c1oc2c(c1C)-c1nn(Cc3ccccc3)cc1CC2	3.1%	nt	nt	nt	nt	nt
COc1cccc(N2CCN(C(=O)c3ccc(CS(=O)c4cccc(Cl)c4)o3)CC2)c1 (stereo unspecified)	-3.1%	nt	nt	nt	nt	nt
COc1cc(NC(=O)c2ccc(F)cc2)ccc1NC(=O)c1cc2ccccc2o1	3.1%	1.0%	nt	0.3%	0.4%	-9.9%
Nc1c(Br)cc2oc(-c3ccccc3)nc2c1Br	2.13µM*	?	12.6µM*	2.2%	?	?
CCOC(=O)C1CCN(S(=O)(=O)c2cccc(-c3cn4cc(C)ccc4n3)c2)CC1	8.49µM*	?	-48.0%	-0.4%	-10.4%	-7.4%
Cn1cc(/C=N\NC(=O)c2cccs2)c2ccccc21	?	?	14.1µM*	?	2.24µM*	11.2µM*
O=C(Nc1ccc(C(=O)O)cc1)/C(=C\C=C\c1ccccc1)NC(=O)c1ccccc1Br	0.169µM*	?	nt	2µM*	3.16µM*	0.6%
COc1cccc(-c2ocnc2C(=O)Nc2ccc3c(c2)CCC3)c1	19µM*	7.2%	nt	-1.3%	9.1%	16.3%
CCOc1ccc(C2c3c(oc4ccc(C)cc4c3=O)C(=O)N2CCCN(C)C)cc1 (stereo unspecified)	-0.4%	nt	nt	nt	nt	nt
c1ccc(C2Oc3ccccc3C3CC(c4cccs4)=NN32)cc1 (stereo unspecified)	?	?	?	3.4%	11.2%	7.5%
CCOC(=O)COc1ncn(-c2ccccc2)n1	-14.6%	-4.9%	-9.1%	0.0%	0.7%	-1.3%
COc1ccc(/C=N/NC(=O)c2ccccc2NC(=O)c2ccco2)c(OC)c1	5.36µM*	0.0%	nt	4.6%	0.6%	1.6%
O=S(=O)(c1cccc(C(F)(F)F)c1)N1c2ccccc2-n2cccc2[C@H]1c1cccnc1	nt	nt	-41.7%[9.22 µM]	nt	nt	nt
CCOc1cc(-c2nc3ccccc3s2)ccc1O	15.1µM*	?	nt	?	14.9%	?
O=C(CC1NCCNC1=O)Nc1ccc(F)c(Cl)c1 (stereo unspecified)	-3.0%	nt	6.5%	nt	nt	nt
O=C(Nc1ccccc1C(=O)NC1CC1)c1ccccc1	4.1%	23.3%	nt	-5.7%	-1.6%	2.4%
COc1ccc(NC(=O)c2ccccc2NS(C)(=O)=O)cc1OC	16.9µM*	3.1%	-4.3%	-4.5%	-5.1%	-3.1%
C=CC[C@H](CC(=O)NCCO)C(=O)NC[C@@H](OC(=O)[C@@H](CC=C)Cc1ccc(F)cc1)c1ccccc1	nt	-8.9%	nt	nt	nt	-4.9%
Cc1ccc(C(=O)c2ccc(N3CCOCC3)c(F)c2)cc1	16.9µM*	?	-39.0%	19.3%	29.7%	9.1%
COc1ccccc1N=Nc1c(C)[nH]n(-c2ccccc2)c1=O	10.7µM*	10.5%	nt	?	?	-3.4%
CCOc1ccc(N(CC(=O)Nc2ccc(C)c(C)c2)S(C)(=O)=O)cc1	10.7µM*	?	nt	2.82µM*	?	?
SMILES	FLuc counter	ELG1 repair inh	SMN2 splice enh	NPC1 prom act	Rab9 prom act	ELG1 genotox
CC(C)Cc1nn2c(=O)cc(COC(=O)c3ccc(NC(=O)C4CCCCC4)cc3)nc2s1	-4.1%	nt	nt	nt	nt	nt
O=C(Nc1ccccn1)c1ccc(Cl)c(S(=O)(=O)N2CCCCCC2)c1	21.3µM*	2.6%	nt	18.9%	?	-0.5%
CCn1cc(C(=O)NCC(OC)OC)c(=O)c2cc(S(=O)(=O)N(C)C3CCCCC3)ccc21	3.3%	9.2µM*	nt	3.6%	3.5%	-9.8%
Cc1nn(-c2cc(C(F)(F)F)ccc2Cl)c2nc(C(Cl)(Cl)Cl)[nH]c(=O)c12	-6.7%	20.6µM*	nt	4.5%	-1.2%	-15.3%
Cc1ccsc1/C=N/Nc1ccc(C(=O)O)cc1	0.269µM*	?	nt	?	?	?
O=C(NC(=S)NC1CCCCCCCCCCC1)c1cccnc1	0.1%	18.8%	0.0%	-0.4%	2.6%	4.0%
COc1cn(-c2ccccc2)nc1C(=O)Nc1ccc(C)cc1Cl	6.75µM*	-8.7%	nt	1.0%	14.5%	27.3%
CC(=O)c1c(C)[nH]c(C(=O)CN(C)CC(=O)Nc2ccccc2Cl)c1C	nt	18.3µM*	nt	nt	nt	-9.0%
COc1cc(/C=C/c2ccc3cccc(OC)c3n2)c(O)c([N+](=O)[O-])c1	-4.7%	1.3%	-2.2%	8.7%	-4.3%	-0.3%
COc1ccc(C(=O)Nc2ccc(C(=O)OCC(=O)c3ccccc3)cc2)cc1	0.3%	2.8%	-0.1%	10.7%	10.5%	0.8%
O=C(CNC(=O)c1ccccc1Cl)OCC(=O)N1CCc2ccccc21	13.5µM*	?	5.8%	2.7%	8.7%	?
COC(=O)c1ccc(N=Nc2ccccc2)cc1	5.36µM*	?	19.5%	14.3%	?	1.7%
Cc1ccc(/C(N)=N/OC(=O)c2ccc(C)cc2Cl)cc1	0.849µM*	?	?	1.12µM*	0.708µM*	?
COc1ccc(-c2coc3cc(O)cc(O)c3c2=O)cc1OC	?	?	nt	21.5%	23.8%	?
Cc1cc(C2(c3cc(C)c(O)cc3C)OS(=O)(=O)c3ccccc32)c(C)cc1O	nt	nt	-8.0%	nt	nt	nt
COc1ccc(-c2cc(C(C)=O)c(C)n2CCC(=O)Nc2cccc(C)c2C)cc1	-0.5%	nt	nt	nt	nt	nt

Screens: PubChem, National Center for Advancing Translational Sciences (NCATS)
